Assay outcomes as filed in PubChem.
HSF1 activator: increases HSF-1 driven luciferase reporter signal. 300,000 tested, 1.7% active. NIH3T3-HGL HSF-1 luciferase reporter, MG132, 8 h; 100% = twice DMSO control signal. activation, % at 9 µM;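 active = mean replicate activation of at least 50% with a set share of replicates each reaching 50%; inconclusive = only one of those two conditions met; inactive = mean below 50% and too few replicates reaching it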;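 note: 0% = median of the neutral control wells and 100% = twice that signal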
HSF1 inhib: HSF1 inhibition; 300,000 tested, 0.77% active; activity change, negative = inhibition, % at 7.5 µM (by protocol); NIH3T3-HGL HSE-luciferase, MG132-induced, luminescence 8 h; active compounds read low; AID 2098;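 active = more than half of replicate wells show activity change below -50%, luminescence cut by over half; inconclusive = some wells, but at most half, below -50%; inactive = no replicate well below -50%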;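 note: luciferase reports HSF-1 transcriptional activity via heat shock element; 0% = median of DMSO wells and -100% = zero luminescence signal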
Wnt bcat act: activators of Wnt/beta-catenin signaling | Wnt/beta-catenin reporter cell assay, activator, plate reader | activation, % at 9.35 µM | 300,000 tested, 1.2% active | AID 743398; in the data active = activation above about 30%, passing the limit was not always enough; inconclusive = no clear call, values can overlap the other calls;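 note: 0% = neutral control wells and 100% = positive control wells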
MITF act: increases MITF-driven TRPM1 promoter luciferase signal; SK-MEL-5 TRPM1-promoter luciferase, 24 h; % of positive control, neutral wells = 0; activation, % at 12.5 µM; 300,000 tested, 0.75% active;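 active = mean activation of at least 80% with every replicate also reaching 80%; inconclusive = mean reaches 80% but some replicate falls short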;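 note: 0% = neutral control wells and 100% = parthenolide positive control wells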
esBAF inh: SWI/SNF esBAF complex inhibition | reporter increase, % at 12.5 µM | AID 602393 | 350,000 tested, 2% active | mouse ES cells, Bmi1-luciferase knock-in reporter, 24 h; 100% = twice the neutral-well signal; in the data active = activation above about 40%; inconclusive = no clear call, values can overlap the other calls;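 note: 0% = median of the plate's neutral control wells and 100% = double that signal; a rise in the Bmi1 reporter signal indicates esBAF inhibition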
* marks the source's active call; other numbers are inactive results; ? = inconclusive; nt = no result shown. An excerpt weighted towards active compounds, which were near 3.8% of everything screened.

SMILES	HSF1 activator	HSF1 inhib	Wnt bcat act	MITF act	esBAF inh
CCOc1ccc(NC(=S)N(Cc2ccc(N(C)C)cc2)Cc2ccco2)cc1	21	15	-2	-7	nt
C(=NN1CCCCCC1)c1ccccc1	nt	nt	9	21	nt
O=C(c1ccco1)N1CCN(c2ncnc3c2oc2ccccc23)CC1	36	12	nt	nt	58*
CO[C@@H]1CN(C)C(=O)c2ccc(NS(=O)(=O)c3ccccc3)cc2OC[C@H](C)N(Cc2cccnc2)C[C@H]1C	nt	nt	nt	nt	2
COc1ccc(Br)cc1S(=O)(=O)Nc1ncccc1C	-90	-88*	4	3	nt
Clc1ccc(CSc2ncn(-c3ccccc3)n2)cc1	4	14	nt	17	58*
CCOC(=O)c1sc2c(c1C)C(c1cccs1)C1=C(CCCC1=O)N2 (stereo not given)	79*	28	nt	12	nt
O=C(C[C@H]1C=C[C@@H](NC(=O)Nc2ccc3c(c2)OCO3)[C@H](CO)O1)NCc1ccccc1	nt	nt	nt	nt	5
NS(=O)(=O)c1ccc(NC(=S)Nc2cc(Cl)c(Cl)cc2Cl)cc1	1	-4	-2	3	nt
CN1CCN(C(=O)C[C@@H]2C[C@@H]3c4cc(NC(=O)NC5CCCC5)ccc4O[C@@H]3[C@@H](CO)O2)CC1	nt	nt	nt	nt	0
COc1ccccc1-c1ccc(NC2CCCCC2)nn1	25	14	nt	83*	nt
Cc1nnc(SCc2c(Cl)cccc2Cl)s1	7	24	0	48	55*
Cc1ccc(Cn2c(Sc3nccc(C)n3)nc3c2c(=O)[nH]c(=O)n3C)cc1	32	8	2	nt	-8
CCCNC(=O)[C@H]1[C@H](CO)[C@H]2Cn3c(ccc(-c4cccnc4)c3=O)[C@@H]1N2C(=O)Nc1ccccc1	nt	nt	nt	nt	-1
O=C1S/C(=C\c2ccc(N3CCOCC3)o2)C(=O)N1Cc1c(F)cccc1Cl	251*	185	-1	-5	-6
C[C@@H]1CN([C@@H](C)CO)C(=O)Cc2cc(NS(=O)(=O)c3cn(C)cn3)ccc2O[C@H]1CN(C)S(=O)(=O)c1ccccc1	nt	nt	nt	nt	-2
O=C(O)C(Cc1ccccc1)N1C(=O)C2CCCCC2C1=O (stereo not given)	9	12	-13	-7	nt
C[C@H]1CN([C@@H](C)CO)C(=O)Cc2cc(NC(=O)Cn3cnnn3)ccc2O[C@@H]1CN(C)Cc1ccc(C(=O)O)cc1	nt	nt	nt	nt	-2
CCOC(=O)C1(CCOc2ccccc2)CCN(Cc2cc(OC)c3c(c2)OCO3)CC1	57*	27	-3	-10	-4
COc1cccc(NC(=O)Nc2ccc3c(c2)nnn3C)c1	nt	nt	16	107*	48*
CC=Cc1ccc2n(c1=O)C[C@H]1[C@H](CO)[C@@H](C(=O)NCC)N(C(=O)CC3CC3)[C@@H]21 (mixture of isomers)	nt	nt	nt	nt	-1
CCOC(=O)Cn1c(S(=O)(=O)Cc2ccc(F)cc2)nc(-c2ccccc2)c1-c1ccccc1	89*	40	nt	2	-13
Cc1ccc(C2=Nc3ccccc3SC(c3cccc([N+](=O)[O-])c3)C2)cc1 (stereo not given)	67*	38	7	36	29
CCc1cc(/C(Cc2ccc3ccccc3n2)=N\O)c(O)cc1O	7	7	-6	-8	50*
CCOC(=O)N1CCN(S(=O)(=O)N2CCCC(C(=O)NCc3ccccc3Cl)C2)CC1 (stereo not given)	-64	-53*	-2	-6	2
SMILES	HSF1 activator	HSF1 inhib	Wnt bcat act	MITF act	esBAF inh
O=C(Nc1ccc(N2CCOCC2)c(Cl)c1)c1ccccc1F	48	63	nt	?	103*
O=C(C1CCC1)N1CCCCN2[C@@H](CO)[C@@H](c3ccc(-c4cccc(F)c4)cc3)[C@@H]2C1	nt	nt	nt	nt	-7
CCCC#Cc1ccc2c(c1)O[C@@H](CN(C)C(=O)Nc1ccccc1F)[C@@H](C)CN([C@@H](C)CO)S2(=O)=O	nt	nt	nt	nt	7
Cc1c(-c2ccccc2)[n+](=O)c2c(n1[O-])CCC2	-89	-87*	nt	0	-5
Cc1cccc(C)c1NC(=S)NC(=O)c1ccc(Br)o1	-3	4	-4	-12	1
CCOc1ccc(NC(=O)NC2CC(=O)N(c3ccc(OC)cc3)C2)cc1 (stereo not given)	-14	9	42*	1	-5
C[C@@H]1CN([C@H](C)CO)C(=O)c2cc(-c3cccnc3)cnc2O[C@@H]1CN(C)C	nt	nt	nt	nt	-4
COc1ccccc1Cc1nc(-c2cccnc2)no1	1	-4	38*	nt	nt
CCCN1C(=O)c2ccc(C(=O)Nc3ccc4c(c3)OCO4)cc2C1=O	31	11	9	66	63*
Clc1cccc(-c2cc3nc4c(c(N5CCN(c6cnccn6)CC5)n3n2)CCCC4)c1	nt	nt	3	47	47*
COc1cccc(N=c2oc3ccc(OC)cc3cc2-c2nc3ccccc3[nH]2)c1	54*	28	20	-9	8
COCCNC(=O)Cn1cnc2c1c(=O)n(C)c(=O)n2C	56*	28	0	0	0
CCOc1cc(/C=C/c2nc3ccccc3c(=O)[nH]2)ccc1O	15	2	8	78	71*
C[C@H](O)C#Cc1ccc2c(c1)O[C@@H](CN(C)C(=O)C1CCC1)[C@H](C)CN([C@H](C)CO)S2(=O)=O	nt	nt	nt	nt	-2
CNC[C@H]1Oc2cc(C#CCOC)ccc2S(=O)(=O)N([C@@H](C)CO)C[C@@H]1C	nt	nt	nt	nt	0
Cc1ccc(CSCc2nc3ccccc3[nH]2)cc1	-11	9	0	4	nt
CN(C)S(=O)(=O)c1ccc(C(=O)OCCN=C2NS(=O)(=O)c3ccccc32)cc1	3	3	-4	nt	-6
Cc1ccnc(NC(=O)Nc2ccc(F)cc2)c1	61*	29	nt	42	nt
Brc1ccc(OCc2nc3ccccc3[nH]2)cc1	?	38	36*	100*	?
CCC(=O)OCCNc1cc(SCCC(=O)OC)c2nonc2c1[N+](=O)[O-]	17	6	nt	9	nt
O=C(NC(=S)N(CCc1ccccc1)CCc1ccccc1)c1ccco1	68*	97	-7	5	nt
c1ccc(-c2nc3ccccc3c3nncn23)cc1	-70	-59*	nt	2	nt
COc1cc(OC)cc(-c2cc3cc4c(cc3cn2)OCO4)c1	nt	nt	nt	31	-16
C[C@@H]1CCCCO[C@@H](CN(C)S(=O)(=O)c2cccs2)[C@@H](C)CN([C@@H](C)CO)C(=O)c2cc(NS(C)(=O)=O)ccc2O1	nt	nt	nt	nt	-1
O=C(NCC1COc2ccccc2O1)c1ccc(NC(=O)c2ccco2)cc1 (stereo not given)	10	0	nt	16	14
SMILES	HSF1 activator	HSF1 inhib	Wnt bcat act	MITF act	esBAF inh
CC(C)CC#Cc1ccc2c(c1)O[C@H](CN(C)C(=O)Cc1ccncc1)[C@@H](C)CN([C@H](C)CO)S2(=O)=O	nt	nt	nt	nt	2
CC(=O)Nc1ccc(C(=O)N/C(=C/c2ccccc2)C(=O)Nc2cccc(C(=O)O)c2)cc1	2	-2	5	10	17
CC(C)COC(=O)N(C)C[C@@H]1OCc2ccccc2-c2c(n(C)c3ccccc23)C(=O)N([C@@H](C)CO)C[C@@H]1C	nt	nt	nt	nt	-1
O=C(COC(=O)COc1cccc(Br)c1)Nc1c(Cl)cccc1Cl	54*	6	-1	8	nt
O=C(NCCc1ccccc1)c1ccc(-c2ccccc2Cl)o1	25	12	1	21	17
C[C@@H]1CCCCO[C@@H](CN(C)CC2CC2)[C@H](C)CN([C@@H](C)CO)C(=O)c2cc(NC(=O)c3ccncc3)ccc2O1	nt	nt	nt	nt	4
CN1c2ccc(-c3ccccc3)cc2[C@H]2[C@H](CCN2C(=O)Cc2cccnc2)[C@@H]1CO	nt	nt	nt	nt	1
